# Assay outcomes as filed in PubChem BioAssay.
# Pf growth 96h: P. falciparum growth inhibition at 96 hours | P. falciparum luciferase reporter growth, 96 h | Potency, µM (doses to about 28.7 µM), for inactives: at the highest dose activity change, negative = inhibition, hits mostly inhibitors | actives 6.9% (n = 320,000) | AID 504834; active means well fitted inhibition curve with a large enough effect; inconclusive means small, poorly fitted or top-dose-only effect, or another doubt; inactive means no such curve, though single readings can be large or run the other way; further: on the % scale 0 is the no-effect control and ±100 the full control effect
#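 P. falciparum expressing integrated firefly luciferase, in erythrocytes at 2% hematocrit, 0.05% parasitemia, incubated with compounds 96 h at 37 C, 5% CO2. Growth inhibition read as loss of luminescence; two-generation exposure targets delayed-death apicoplast inhibitors.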
# SARS PLP yeast: blocks SARS-CoV papain-like protease in a yeast assay; S. cerevisiae expressing SARS-CoV PLpro, growth rescue; Potency, µM (highest dose often 32.9 µM), for inactives: at the highest dose activity, positive = growth rescue, usual class: activators; actives 0.19% (n = 330,000); further: 0% is about no effect; nearly all actives have a fitted effect of over 55% in size
# NS1 function inh: influenza NS1 inhibition | actives 0.4% (n = 270,000) | Potency, µM (top dose mostly 46.1 µM), for the others: at the top dose activity, positive = more growth | AID 2326; further: actives are rising curves; nearly all actives have a fitted effect of over 50% in size
#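 In this qHTS, NS1 from influenza A is expressed in budding yeast, where it slows growth. Cells are switched from glucose to 2% galactose medium (pH 6.0, -URA), treated with compound, and growth recovery is read at OD600.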
# Pf growth 48h: inhibits P. falciparum growth in the first generation, 48 h; P. falciparum luciferase growth in erythrocytes, 48 h; Potency, µM (titrated, usually from 28.7 µM), for inactives: at the highest dose activity change, negative = inhibition, actives largely listed as inhibitors; actives 5.9% (n = 310,000); AID 504832; active means well fitted inhibition curve with a large enough effect; inconclusive means small, poorly fitted or top-dose-only effect, or another doubt; inactive means no such curve, though single readings can be large or run the other way; further: on the % scale 0 is the no-effect control and ±100 the full control effect
#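 Growth was read as firefly luciferase luminescence after a 48 h, 37 C, 5% CO2 exposure of compounds to reporter-bearing P. falciparum cultures (0.1% parasitemia, 2% hematocrit final) in Albumax-supplemented RPMI 1640.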
# * hit, by the source's call; ? = inconclusive; / = no result given. The list is not random: actives were taken first. Their share in the collection is about 10%. Unless noted, the call rests on the fitted dose curve. Potency means the concentration at half of the fitted maximal effect.
SMILES,Pf growth 96h,SARS PLP yeast,NS1 function inh,Pf growth 48h
O=C(NNC(=O)c1ccccc1Cl)c1ccc(-n2cncn2)c([N+](=O)[O-])c1,-16.7%,-3.0%,/,-26.6%
Cc1ccc(OCc2cc(C(=O)NC(C)Cc3cccc(C)n3)no2)cn1 (configuration not stated),42.7%,-2.1%,8.0%,-2.0%
CC(C)N1C(=O)NC(=O)C2(Cc3cc([N+](=O)[O-])ccc3N(C)C2c2ccccc2)C1=O (configuration not stated),11.7µM*,-6.5%,1.7%,?
Cc1ccccc1NC(=S)NC(NC(=O)c1ccco1)C(Cl)(Cl)Cl (configuration not stated),9.28µM*,-10.5%,6.3%,?
Fc1cccc(CN2CCN(Cc3nc(CCc4ccccc4)no3)CC2)c1,10.4µM*,-0.1%,-4.1%,34.8%
Cc1ccc(NC(=S)NCc2ccco2)c(C)c1,-26.4%,10.4%,-0.1%,-13.2%
COc1ccc(-c2nc3c(c(=O)c4ccccc4n3C)c(=O)n2Cc2ccccc2)cc1,2.94µM*,-16.9%,11.6%,-19.5%
N#Cc1c2c(c(NCc3ccco3)n3c1nc1ccccc13)CCC2,0.738µM*,-2.9%,4.4%,1.04µM*
CCn1nc(C)c(CN2CCC(C(=O)Nc3cccc(-c4cccc(F)c4)c3)CC2)c1C,3.8%,6.0%,16.2%,10.4µM*
Cc1ccccc1-n1nnnc1Sc1nnnn1-c1ccccc1,/,-17.9%,-16.5%,8.28µM*
COC(=O)c1c(-c2ccc(C)cc2)csc1NC(=S)NC(=O)c1ccc(F)cc1,8.28µM*,-3.7%,13.0%,?
Cc1ccc(S(=O)(=O)Cn2nnnc2CN(Cc2ccco2)Cc2cccs2)cc1,18.0%,-27.2%,-14.7%,10.4µM*
C/C(=N\NC(=O)c1ccc(Cn2cc(Br)cn2)o1)c1cccc(NC(=O)C(C)C)c1,11.7µM*,4.9%,3.6%,-15.0%
Cc1sc2ncnc(N3CCC(C(=O)Nc4cc(Cl)ccc4Cl)CC3)c2c1C,?,-11.8%,/,?
Cc1ccc(C(=O)N2CCCC(C(=O)Nc3cccc(-c4ccc(F)cc4)c3)C2)cn1 (configuration not stated),-3.0%,-5.0%,-1.5%,3.2%
CC[C@H](C)[C@@H](C(=O)NCCCCCCCCCCC(=O)N1CCN(C(=O)OC(C)(C)C)CC1)n1cc(CCCCCNC(=O)OC(C)(C)C)nn1,1.04µM*,-2.5%,/,1.47µM*
O=C(Nc1ccccc1N1CCN(C(=O)c2ccc(Cl)cc2)CC1)c1cc(Br)ccc1Cl,4.65µM*,2.9%,?,6.57µM*
Cc1cc(Cl)ccc1NC(=O)C1COc2ccccc2O1 (configuration not stated),90.3%,-12.4%,-40.9%,202.3%
CCOc1cc(S(=O)(=O)NCc2ccccn2)ccc1Cl,8.28µM*,-9.7%,-2.8%,-9.6%
CCC(C)(C)C1CCc2[nH]nc(C(=O)NC(C)C)c2C1 (configuration not stated),?,-2.0%,/,?
CCOC(=O)c1c(-c2ccc(F)cc2)csc1NC(=O)c1c(-c2ccccc2)noc1C,-0.8%,2.7%,8.2%,?
Cc1ccc(C(=O)NCc2ccc(F)cc2)cc1NC1=NC2CS(=O)(=O)CC2S1 (configuration not stated),-21.2%,5.0%,4.7%,30.7%
c1ccc2c(CNC3CCCCCC3)c[nH]c2c1,10.4µM*,?,-7.8%,/
Cc1nc(-c2ccc(F)cc2)c(CC(=O)N(C)CC(=O)Nc2ccc(Br)cc2C)s1,?,-3.6%,/,5.22µM*
O=C(Nc1cccc(F)c1)C1CCN(C(=O)N2CCOc3ccccc32)CC1,9.5%,-1.0%,-2.5%,-12.8%
SMILES,Pf growth 96h,SARS PLP yeast,NS1 function inh,Pf growth 48h
CCN(CCn1cccn1)Cc1cn[nH]c1-c1cccc2ccccc12,2.5%,0.3%,0.8%,-19.3%
CCc1noc(C)c1C(=O)N1CC(C)SC1=Nc1ccc(Cl)cc1 (configuration not stated),13.1µM*,-4.3%,/,10.4µM*
COc1cc2cc(CN(CCc3ccccc3C)C(=S)NCCCN(C)C)c(=O)[nH]c2cc1OC,?,-20.8%,7.2%,13.1µM*
Cc1sc2ncnc(N3CCC(C(=O)Nc4ccc(C#N)cc4)CC3)c2c1C,?,-0.6%,/,?
O=C(NCc1ccco1)c1cccc(Nc2nc3ccc(Br)cc3[nH]2)c1,13.1µM*,-2.7%,15.7%,11.7µM*
CN(C)c1cccc(C(=O)NNC(=O)NC2CCCCC2)c1,6.57µM*,6.7%,-6.3%,-2.0%
Cc1cc2c(NC3CCCCC3)ncnc2s1,-18.6%,-9.1%,-55.4%,-15.5%
NC(=O)c1ccc[n+](CC(=O)Nc2ccccc2C(=O)O)c1,29.8%,4.3%,3.3%,-8.6%
COC(=O)CCc1c(C)c(C(=O)c2cc(OC)c(OC)c(OC)c2)c2ccccn12,?,-4.1%,8.5%,10.4µM*
COc1ccc(N=C2SC(CC(=O)Nc3ccc(OC)cc3OC)C(=O)N2C)cc1 (configuration not stated),4.8%,-2.1%,-9.3%,-13.1%
Cc1c(C(=O)c2ccccc2)c2ccccn2c1CCc1ccccn1,-21.1%,-6.5%,16.9%,-2.5%
Cc1ccc(N2Cc3ccccc3OC(C)C2=O)cc1 (configuration not stated),9.28µM*,10.2%,-2.6%,/
O=c1c2cc(F)ccc2sn1-c1ccccc1,5.22µM*,4.4%,/,4.15µM*
Nc1ccccc1O.O.O=C(O)[C@H]1[O][Sb][O][C@H]1C(=O)O,/,/,-2.6%,/
COc1cc2cc(CN(CCc3ccccc3C)C(=S)NCCCN3CCOCC3)c(=O)[nH]c2cc1OC,322.0%,0.2%,8.5%,7.38µM*
COCCCN=C1NN=C(c2cc(C)n(-c3ccccc3F)c2C)CS1,-143.9%,-3.9%,/,-40.2%
O=C(COC(=O)CNC(=O)c1ccc(Cl)cc1Cl)NC1CCCCCCC1,0.0%,0.2%,/,0.0%
CCOC(=O)c1c(-c2ccc(C)cc2)csc1NC(=S)NC(=O)c1ccccc1,7.38µM*,3.9%,-0.6%,10.4µM*
O=C(CNC1=NCCC1)c1ccc(Cl)cc1,11.7µM*,8.8%,-0.7%,?
Cn1c2ccccc2c(=O)c2c(=O)n(-c3ccc(F)cc3)c(-c3cccs3)nc21,5.22µM*,-0.8%,-0.7%,?
Cc1cc(C)n(-c2nc(NC(C)C)nc(NC(C)C)n2)n1,5.4%,-10.2%,-12.2%,3.7µM*
OC(CNCC1CCCO1)Cn1c2ccccc2c2ccccc21 (configuration not stated),?,1.2%,-7.0%,4.65µM*
CN(C(=O)CSc1nnc(-c2ccco2)n1Cc1ccccc1)C1CCS(=O)(=O)C1 (configuration not stated),-22.8%,-5.4%,/,-26.7%
COc1ccc(-c2nc3ccccc3c(=O)n2CCOc2c(C)cccc2C)cc1,-78.2%,7.4%,-8.9%,11.7µM*
O=C(Nc1ccc(F)cc1F)c1cc(=O)n(-c2ccccc2)c(=O)[nH]1,24.8%,-0.2%,/,-17.1%
COc1ccc(CCCC(=O)N/N=C/c2ccccc2OC)cc1,?,-3.7%,/,?
Cc1sc2ncnc(N3CCC(C(=O)N(C)CC(=O)Nc4ccc(Cl)c(C(F)(F)F)c4)CC3)c2c1C,?,0.8%,/,9.28µM*
COC(=O)C(Cc1ccccc1)NC(=O)CNC(=O)c1ccccc1OC (configuration not stated),15.7%,-18.9%,-6.2%,16.3%
CCN(CC)S(=O)(=O)c1cc(NC(=O)C2CCN(c3ncnc4sc(C)c(C)c34)CC2)ccc1Cl,5.22µM*,-2.2%,/,11.7µM*
